HPGD block: inhibitors of human 15-hydroxyprostaglandin dehydrogenase (HPGD); Potency, µM, actives largely listed as inhibitors; AID 894; 150,000 compounds, 4.3% hits; P15428; purified HPGD, NADH fluorescence kinetic, PGE2 substrate; active means well fitted inhibition curve with a large enough effect, not every such curve was filed as active; inconclusive means small, poorly fitted or top-dose-only effect, or another doubt; inactive means no such curve, though single readings can be large or run the other way
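NADH formation kinetics: reaction with 30 uM PGE2 and 1 mM NAD+ (final), 20 nM enzyme, Tris-HCl pH 8 with Tween 20, after 15 min compound preincubation at room temperature. Fluorescence change, last versus first of five reads.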
CBFb-RUNX1 inh: CBF-beta/RUNX1 interaction disruption; Q01196+Q13951; AlphaScreen CBFb-His/RUNX1-biotin binding, biochemical; Potency, µM (top dose mostly 59.8 µM), hits mostly inhibitors; 230,000 tested, under 10 active
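AlphaScreen proximity signal reports loss of binding between His-tagged CBF-beta and biotin-labelled RUNX1, each at 30 nM. Proteins are pre-associated for 20 minutes, compounds added for 15 minutes, then beads for 90 minutes, all at ambient temperature.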
HTT ATP protect: cytoprotection in Huntington HTT-Q103 PC12 cell model; PC12 HTT-Q103 induced, cytoprotection, ATP luminescence, 40 h; Potency, µM (doses to about 56.4 µM), actives largely listed as activators; 230,000 compounds, 0.14% hits; further: nearly all actives have a fitted effect of over 45% in size
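Quantitative HTS on tebufenozide-induced (100 nM) PC12 cells expressing HTTQ103 exon 1–GFP; compounds tested as a concentration series; survival measured via cellular ATP.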
ALDH1A1 inh: ALDH1A1 (human) enzyme inhibition | P00352 | 220,000 compounds, 7.3% hits | Purified ALDH1A1, NADH fluorescence, propionaldehyde substrate | Potency, µM (doses to about 75.3 µM), most hits filed as inhibitors | AID 1030; active means well fitted inhibition curve with a large enough effect, not every such curve was filed as active; inconclusive means small, poorly fitted or top-dose-only effect, or another doubt; inactive means no such curve, though single readings can be large or run the other way
KDM4E inh: blocks human JMJD2E demethylase activity; Potency, µM (doses to about 57.1 µM), actives largely listed as inhibitors; JMJD2E catalytic domain, FDH-coupled NADH fluorescence (FDH is formaldehyde dehydrogenase); B2RXH2; 230,000 compounds, 1.6% hits; active means well fitted inhibition curve with a large enough effect, not every such curve was filed as active; inconclusive means small, poorly fitted or top-dose-only effect, or another doubt; inactive means no such curve, though single readings can be large or run the other way; further: nearly all actives have a fitted effect of over 50% in size
Target sequence (B2RXH2 1-337 limits assumed): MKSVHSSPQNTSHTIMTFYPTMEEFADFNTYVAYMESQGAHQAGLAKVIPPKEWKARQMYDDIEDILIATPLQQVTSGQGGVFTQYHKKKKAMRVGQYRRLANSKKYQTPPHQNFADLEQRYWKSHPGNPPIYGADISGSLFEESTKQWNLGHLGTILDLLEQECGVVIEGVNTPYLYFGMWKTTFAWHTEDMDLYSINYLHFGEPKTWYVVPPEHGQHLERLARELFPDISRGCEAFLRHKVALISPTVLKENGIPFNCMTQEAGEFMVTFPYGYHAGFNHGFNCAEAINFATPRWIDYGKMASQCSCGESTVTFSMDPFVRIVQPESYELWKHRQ
HttQ103 aggreg: mutant huntingtin aggregation inhibition; AID 1688; Potency, µM (doses to about 46.1 µM), usual class: inhibitors; PC12 HttQ103-GFP aggregates, Acumen cytometry, 40 h; 220,000 compounds, 1.1% hits; further: nearly all actives have a fitted effect of over 60% in size
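Steps: seed 1500 PC12 HTTQ103-GFP cells/well; add tebufenozide, 100 nM final; add compound titration; add ATPLite reagent; quantify GFP aggregates by laser scanning cytometry.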
Large screens that a line does not name were inactive; ! = repeats disagree. Only some compounds are listed: those with a hit (about 9.8% of all), similar ones and a draw of the others. Unless noted, the call rests on the fitted dose curve; in most records, active means well fitted curve in the direction sought with a large enough effect; inconclusive means small, poorly fitted or top-dose-only effect, or another doubt; inactive means no such curve, though single readings can be large; an effect the other way counts as inactive or inconclusive.

CCCCOc1ccc(S(=O)(=O)Nc2cccnc2)cc1	HttQ103 aggreg 11µM
O=C(Nc1cccc(Cl)c1)c1cc(F)cc2c1OCOC2	none (no result: HPGD block)
COCc1ccc(CN2CCCC(CO)(Cc3ccccc3)C2)o1 (stereo not given)	ALDH1A1 inh inconclusive, KDM4E inh inconclusive (no result: HPGD block)
O=C(OCC1OC(OC(=O)c2cc(O)c(O)c(OC(=O)c3cc(O)c(O)c(O)c3)c2)[C@@H](OC(=O)c2cc(O)c(O)c(OC(=O)c3cc(O)c(O)c(O)c3)c2)C(OC(=O)c2cc(O)c(O)c(OC(=O)c3cc(O)c(O)c(O)c3)c2)C1OC(=O)c1cc(O)c(O)c(OC(=O)c2cc(O)c(O)c(O)c2)c1)c1cc(O)c(O)c(OC(=O)c2cc(O)c(O)c(O)c2)c1 (stereo not given in full)	HPGD block 3.2µM, ALDH1A1 inh inconclusive, KDM4E inh 0.28µM (no result: CBFb-RUNX1 inh)
CCCCCCC(=O)N1CCC(c2nc3c(nnn3Cc3ccccc3Cl)c(=O)[nH]2)CC1	HPGD block 20µM, ALDH1A1 inh inconclusive, HttQ103 aggreg inconclusive
CCOc1ccc(NC(=O)CSc2nc3ccccc3c(=O)n2CCCC(=O)N2CCCC2)cc1	none (no result: HPGD block)
O=C(O)CCC/C=C\C[C@@H]1[C@@H](CC[C@@H](O)CCc2ccccc2)[C@H](O)C[C@@H]1O	none (no result: HPGD block, HTT ATP protect, ALDH1A1 inh, KDM4E inh, HttQ103 aggreg)
Cc1nn(-c2nnc(NCc3ccccc3)nn2)c(C)c1Br	HPGD block 14µM, ALDH1A1 inh 28µM, HttQ103 aggreg inconclusive (no result: HTT ATP protect)
Fc1cccc2sc(Nc3nnc(-c4ccccc4)o3)nc12	HPGD block inconclusive, ALDH1A1 inh inconclusive, KDM4E inh inconclusive, HttQ103 aggreg 11µM
COc1ccc(-c2ccc(SCC(=O)c3ccccc3)nn2)cc1OC	ALDH1A1 inh 25µM (no result: HPGD block)
CCCCCCCCCCN1CCOCCOCCN(CCCCCCCCCC)CCOCCOCC1	none (no result: HPGD block, HTT ATP protect, ALDH1A1 inh, KDM4E inh, HttQ103 aggreg)
C/C(=N\Nc1nc(-c2ccccc2)cs1)c1cccs1	ALDH1A1 inh inconclusive, KDM4E inh inconclusive
CCOc1ccccc1NC(=O)COC(=O)c1cc[n+]([O-])cc1	none (no result: HPGD block, ALDH1A1 inh)
COCCNc1nc(-c2cc(C)n(CCc3ccc(OC)cc3)c2C)cs1	ALDH1A1 inh 10µM, KDM4E inh inconclusive (no result: HPGD block)
O=C(NCCN1C(=O)CCC1=O)c1ccncc1	none (no result: HPGD block)
CCCCOc1ccc(C(=O)CCN2CCOCC2)cc1	ALDH1A1 inh 0.28µM (no result: HPGD block)
Cc1ccc(C(=O)Oc2oc(-c3ccco3)nc2C=Nc2ccccc2)cc1	HPGD block 7.1µM, ALDH1A1 inh inconclusive
COC(=O)CSc1nc(C)cc(C)c1C#N	none (no result: HPGD block)
CCC1(C)CC(c2nc(-c3ccc(OC)cc3)cs2)CCS1 (stereo not given)	none
Cc1ccc(CN=Cc2[nH]c3ccc(Br)c(Cl)c3c2O)cc1	HPGD block 28µM, ALDH1A1 inh 0.4µM
COc1cc([N+](=O)[O-])ccc1NC(=O)CCCOc1cccc(C)c1C	ALDH1A1 inh 14µM
CC(C)(C)NC(=O)CSc1nc2ccc(NC(=O)CSc3nnc(N)s3)cc2s1	HPGD block 32µM, HttQ103 aggreg inconclusive (no result: HTT ATP protect)
CCNC(=O)c1ccc(C2SCC(=O)N2CCc2ccccc2)cc1 (stereo not given)	HPGD block 22µM (no result: HTT ATP protect)
CCNc1nc(NC(C)C)nc(N(n2cnnc2)S(=O)(=O)c2ccc(C)cc2)n1	ALDH1A1 inh 2.2µM
Cc1cc2nc3n(c2cc1C)CC1CC(C(=O)NCC2CC2)N(C)C31 (stereo not given)	none (no result: HPGD block, ALDH1A1 inh)
N#Cc1c(-c2ccccc2Cl)cc(C2CC2)nc1N	none (no result: HPGD block)
OCC(O)C1OC(Nc2ccc(Cl)cc2)C(O)C1O (stereo not given)	none (no result: HPGD block, ALDH1A1 inh)
N#C/C(=C\c1ccc(O)c(O)c1)C(=O)NCCCCc1ccccc1	HPGD block 8.91µM, CBFb-RUNX1 inh inconclusive, ALDH1A1 inh inconclusive, KDM4E inh 4.47µM (no result: HttQ103 aggreg)
O=C(NCc1ccccc1)c1csc2c1CCCCC2	HPGD block 8.9µM, ALDH1A1 inh 18µM
COc1cc(Nc2cc(C)nc3nc(C)nn23)cc(OC)c1OC	none
CC1N/C(=C\C(=O)c2ccccc2)N(O)C1(C)C (stereo not given)	HPGD block 14µM
O=C(CP(=O)(c1ccccc1)c1ccccc1)Nc1cccc(CP(=O)(c2ccccc2)c2ccccc2)c1	none (no result: HPGD block, ALDH1A1 inh)
CCn1nc(NC(=O)c2cccs2)c2cc3ccccc3nc21	CBFb-RUNX1 inh inconclusive, KDM4E inh inconclusive (no result: HPGD block)
